From article PMC12864922, “TDP-43 directly inhibits mRNA accumulation in neurites through modulation of mRNA stability”
Over roughly 9,900 sequences, “r (bound/input frequency ratio)” has its median near 0.7; the highest 2% begin near 6.5. Only a selection was taken, and the highest values are over-represented in it overall.

B1: ENSMUSG00000034801.23|Sos2 (ssRNA)
RNA: GGGAGUUCUACAGUCCGACGAUCGCUUCGAUAUCCGCAUGCUAGAUUCCACGCAGCUGUCACUUGCUCAGCUCCAGUCACAGCAGCCUUGCUCAUCUUCCAGCUCCUCCUGUCCCACCAAGGCAGAAUUCAAGCCCUCUCUUACCAAAGCUGCCACCAAAGACUUACAAACGGGAGCUUUCCCACCCGCCACUGUAUAGACUGCCUCUGCUGGAAAAUGCAGAAACUCCUCAAUGACCUUGGCCAUAUGUAGUCAUUGACACUGGAAUAGUAUUUGUAAAGGUUUUUAAUUUAUUCAAAAAGACUCUUGCGGUCGCACUAGUGUGGAAUUCUCGGGUGUCAAGG
B2: ENSMUSG00000028439.146|Fam219a (ssRNA)
RNA: GGGAGUUCUACAGUCCGACGAUCGCUUCGAUAUCCGCAUGCUAUCUAUUGGUUCCAGGCUGGAAGCAAGAGAUAAGGCUGGCCUCCUGUGCCCCAUUGCCAUUUCACCCUAGCUCAAAGUCCAGGAGCCAGGCUUCCAGAAAGGCUCUUCAAGAGCAAGCUUAAGGAAAUACAGUGAGCCAAGUGGCUGUAUGAUAUGGUAUGGUAUGGUAUGGUAUGGUAUGGUAUGGUAUGCACAUGUGUGUGCAUGUGUGUGUGCCUGUGUGUGUGCGUGUGCGUGUGUGUAUGUGUGUGCGUGUGUGUGCUCUUGCGGUCGCACUAGUGUGGAAUUCUCGGGUGUCAAGG
B3: ENSMUSG00000028439.139|Fam219a (ssRNA)
RNA: GGGAGUUCUACAGUCCGACGAUCGCUUCGAUAUCCGCAUGCUAUCUGCCUCAUCCCCACACCGCCCUGCCACCCCCAGUCUUCUGUCUAUUGGUUCCAGGCUGGAAGCAAGAGAUAAGGCUGGCCUCCUGUGCCCCAUUGCCAUUUCACCCUAGCUCAAAGUCCAGGAGCCAGGCUUCCAGAAAGGCUCUUCAAGAGCAAGCUUAAGGAAAUACAGUGAGCCAAGUGGCUGUAUGAUAUGGUAUGGUAUGGUAUGGUAUGGUAUGGUAUGGUAUGCACAUGUGUGUGCAUGUGUGUGUGCCUGCUCUUGCGGUCGCACUAGUGUGGAAUUCUCGGGUGUCAAGG
B4: ENSMUSG00000028439.143|Fam219a (ssRNA)
RNA: GGGAGUUCUACAGUCCGACGAUCGCUUCGAUAUCCGCAUGCUAGCCACCCCCAGUCUUCUGUCUAUUGGUUCCAGGCUGGAAGCAAGAGAUAAGGCUGGCCUCCUGUGCCCCAUUGCCAUUUCACCCUAGCUCAAAGUCCAGGAGCCAGGCUUCCAGAAAGGCUCUUCAAGAGCAAGCUUAAGGAAAUACAGUGAGCCAAGUGGCUGUAUGAUAUGGUAUGGUAUGGUAUGGUAUGGUAUGGUAUGGUAUGCACAUGUGUGUGCAUGUGUGUGUGCCUGUGUGUGUGCGUGUGCGUGUGUGUACUCUUGCGGUCGCACUAGUGUGGAAUUCUCGGGUGUCAAGG
B5: ENSMUSG00000028439.142|Fam219a (ssRNA)
RNA: GGGAGUUCUACAGUCCGACGAUCGCUUCGAUAUCCGCAUGCUACGCCCUGCCACCCCCAGUCUUCUGUCUAUUGGUUCCAGGCUGGAAGCAAGAGAUAAGGCUGGCCUCCUGUGCCCCAUUGCCAUUUCACCCUAGCUCAAAGUCCAGGAGCCAGGCUUCCAGAAAGGCUCUUCAAGAGCAAGCUUAAGGAAAUACAGUGAGCCAAGUGGCUGUAUGAUAUGGUAUGGUAUGGUAUGGUAUGGUAUGGUAUGGUAUGCACAUGUGUGUGCAUGUGUGUGUGCCUGUGUGUGUGCGUGUGCGUGCUCUUGCGGUCGCACUAGUGUGGAAUUCUCGGGUGUCAAGG
B6: ENSMUSG00000028439.144|Fam219a (ssRNA)
RNA: GGGAGUUCUACAGUCCGACGAUCGCUUCGAUAUCCGCAUGCUACCCAGUCUUCUGUCUAUUGGUUCCAGGCUGGAAGCAAGAGAUAAGGCUGGCCUCCUGUGCCCCAUUGCCAUUUCACCCUAGCUCAAAGUCCAGGAGCCAGGCUUCCAGAAAGGCUCUUCAAGAGCAAGCUUAAGGAAAUACAGUGAGCCAAGUGGCUGUAUGAUAUGGUAUGGUAUGGUAUGGUAUGGUAUGGUAUGGUAUGCACAUGUGUGUGCAUGUGUGUGUGCCUGUGUGUGUGCGUGUGCGUGUGUGUAUGUGUGCUCUUGCGGUCGCACUAGUGUGGAAUUCUCGGGUGUCAAGG
B7: ENSMUSG00000028439.145|Fam219a (ssRNA)
RNA: GGGAGUUCUACAGUCCGACGAUCGCUUCGAUAUCCGCAUGCUACUUCUGUCUAUUGGUUCCAGGCUGGAAGCAAGAGAUAAGGCUGGCCUCCUGUGCCCCAUUGCCAUUUCACCCUAGCUCAAAGUCCAGGAGCCAGGCUUCCAGAAAGGCUCUUCAAGAGCAAGCUUAAGGAAAUACAGUGAGCCAAGUGGCUGUAUGAUAUGGUAUGGUAUGGUAUGGUAUGGUAUGGUAUGGUAUGCACAUGUGUGUGCAUGUGUGUGUGCCUGUGUGUGUGCGUGUGCGUGUGUGUAUGUGUGUGCGUGCUCUUGCGGUCGCACUAGUGUGGAAUUCUCGGGUGUCAAGG
B8: ENSMUSG00000004113.108|Cacna1b|97:101;113:118;234:238 (ssRNA)
RNA: GGGAGUUCUACAGUCCGACGAUCGCUUCGAUAUCCGCAUGCUAGGACCCAGCAAAUCCAAAUCCUAUGUCAUGGCCUCCAGCAUCCAGGGUGGGUCCUUGGGACUUUUCUUAGGAGGGACUUUCUGAGCCUCGUGGAGACACACGUUUGUCCAAAACACACGCAUGGGAGAUAGGGUACCCCUGAAAGCAAGGAAAGGAGCCCAGCUGUGGCCUGGUAGCACCUGCCGGCACCAGUGAUCUCACGUCUCUUGUGGUCUUGGAGUCAAAUAGCACAUCAUACUAGAGAUGCGCUCAAGGGCCUGCUCUUGCGGUCGCACUAGUGUGGAAUUCUCGGGUGUCAAGG
B9: ENSMUSG00000042529.323|Kcnj12 (ssRNA)
RNA: GGGAGUUCUACAGUCCGACGAUCGCUUCGAUAUCCGCAUGCUAGAUGCUGUAUUUUCAAAUUCUCCUGCCCUCUUUUCCCCUUUUUCCCUGUAUUUAUUUAUUGCUUGUGCUAAAGACCAAACUAGCCGCCCCCUUUAGUGCACCCAAUGGAGGAAGCCACUGAGGGGGGAGCCGUGUGCCUGUGCCAGGCAGGAAAGCUUGGCCCCUGGGAAGUGUGUGAGAAGGAAAACCAGGGUGUGUGUGCACGCAUGUGCAGACGUGCUCACACGAUCGUCUCCCUGUGUGGGAAACUUGGUAUGCAGCUCUUGCGGUCGCACUAGUGUGGAAUUCUCGGGUGUCAAGG
B10: ENSMUSG00000031028.526|Tub (ssRNA)
RNA: GGGAGUUCUACAGUCCGACGAUCGCUUCGAUAUCCGCAUGCUACUUUCUCUUUUAUGGAAAUGGCAGGUCUAUUUGCCUCAAACGUUAUGUAGAAGUAGUUCUAAGUUUAACAAGCAAUAGAGAUGACUGCUUAGCUAGGAUCUGCAGGGAGCUCUGCUCUGCAAGCACAACACCUGUCUCAUAGAUGGACAGCCUGGUUUCCCUUCUCAGCAGUCCUGGCCUCCCCUUCUCUGUAUUCCUUGCCCCAGCUACGAUAUCCUCAUGGGAUUUCAGGAUGCCAGGUGCCAUCAAAGCAUGCUUUUCUCUUGCGGUCGCACUAGUGUGGAAUUCUCGGGUGUCAAGG
B11: ENSMUSG00000061578.913|Ksr2|118:122 (ssRNA)
RNA: GGGAGUUCUACAGUCCGACGAUCGCUUCGAUAUCCGCAUGCUACAGAGACAGAUUUCCCAGAAUCCCUGGGCCACUUCUCAAUUCUACCCAUGACAGACAUGUCCCAUCCAUGAGCCCAGAUAGUCAAAGACUUCAGCACAAGGGUGUUUAGAGUAGGCACACACGAAGUAUCAAUAAGGUUAUUGAGAUGAGGAUUUAGAAAGAUCCAUGUAUAAAAGGUCUAGAAGGAUGAAGAUCUAAAACAAGAAGACUGCAUGUUAACGCUCCUGCCACUGUUGCCCCUUCCUUUACCCUUGGCAGACCUCUUGCGGUCGCACUAGUGUGGAAUUCUCGGGUGUCAAGG

What follows are binders tested against TDP-43 (Homo sapiens, UniProt Q13148 1-414) (assay: RNA Bind-n-Seq with designed 260-mer pool; 25 mM Tris-HCl, 150 mM KCl, 3 mM MgCl2, BSA (printed 500 mg/mL), 20 units/mL SUPERase IN; pH not stated; 500 nM RNA pool, 1 h, 4 C; TDP-43 5, 50, 500 nM; high values mean tight binding). Conditions: protein: recombinant; tags: SBP (GST cleaved off with PreScission; pGEX-GST-SBP).
Sequence of TDP-43 (Q13148 whole entry): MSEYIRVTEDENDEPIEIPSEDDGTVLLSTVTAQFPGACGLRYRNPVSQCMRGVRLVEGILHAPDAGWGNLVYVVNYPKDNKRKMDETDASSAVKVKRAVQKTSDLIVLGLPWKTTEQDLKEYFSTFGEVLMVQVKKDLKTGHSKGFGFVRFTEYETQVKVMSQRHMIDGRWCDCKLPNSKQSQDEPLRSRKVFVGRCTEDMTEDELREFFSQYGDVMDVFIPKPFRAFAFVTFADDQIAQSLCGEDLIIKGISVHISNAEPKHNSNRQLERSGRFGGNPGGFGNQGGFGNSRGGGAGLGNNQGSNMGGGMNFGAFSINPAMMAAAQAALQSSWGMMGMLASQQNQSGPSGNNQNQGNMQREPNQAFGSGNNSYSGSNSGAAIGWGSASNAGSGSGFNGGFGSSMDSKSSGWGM
Outline: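 Binding (R) is the ratio of each oligo's mapped-read-normalized abundance in the bound fraction to its abundance in the input. To obtain it, SBP-tagged recombinant TDP-43 (5, 50 or 500 nM) on streptavidin beads was incubated with 500 nM of an in vitro-transcribed 260-nt 3′ UTR oligo pool for 1 h at 4 °C in 25 mM Tris-HCl, 150 mM KCl, 3 mM MgCl2, BSA and SUPERase IN. The RNA retained after washing was released with biotin, then reverse transcribed, amplified by PCR and sequenced.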
For B1, the binding signal was 0.462 R (bound/input frequency ratio). With B2 the binding signal was 7.87 R (bound/input frequency ratio). In the case of B3, the binding signal is reported as 2.12 R (bound/input frequency ratio). B4 was tested, and the binding signal was 5.96 R (bound/input frequency ratio). With B5 the binding signal was 4.5 R (bound/input frequency ratio). With B6 the binding signal was 6.06 R (bound/input frequency ratio). B7 was tested, and the binding signal was 8.23 R (bound/input frequency ratio). For B8, the binding signal was 0.293 R (bound/input frequency ratio). With B9 the binding signal was 2.13 R (bound/input frequency ratio). With B10 the binding signal was 0.219 R (bound/input frequency ratio). B11 was tested, and the binding signal was 0.457 R (bound/input frequency ratio).
